Source: PubChem
Tg IFNy HTS – inhibitors of Toxoplasma gondii growth with IFN-gamma. Toxoplasma gondii growth in IFN-gamma-treated host cells; active compounds read low. activity change, negative = inhibition, % (concentration not given with the values). AID 1259416. 3.8% of 69,000 active; in the data active means activity change below about -70%, passing the limit was not always enough;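 further: host cells are HeLa cells infected with Toxoplasma gondii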
Active calls of the source: *; ! = repeats disagree. Many of the other results were omitted from the sample, so hits are more common in it than they were.

How did CCCC(=O)N1CCc2c([nH]c3ccccc23)C1c1ccc(OC)cc1 (stereo not given) do in these assays?
Tg IFNy HTS: inactive

How did CCN(CC)C(=O)[C@@H]1C[C@H](N)CN1S(=O)(=O)Cc1cccc(C)c1 do in these assays?
Tg IFNy HTS: 0

Results for CC(=O)NCCc1csc(C2CCCN(C(=O)/C=C/c3ccccc3Cl)C2)n1 (stereo not given) ?
Tg IFNy HTS: -6

How did Cc1ccc(NC(=O)CC(=O)N2CCCCC2CCO)c(C)c1 (stereo not given) do in these assays?
Tg IFNy HTS: -42

Results for Oc1ccc(O)c(Cc2nc3ccccc3s2)c1 ?
Tg IFNy HTS: -93*

What do the screens show for `Cc1nn(CC(=O)NCc2ccc(F)c(Cl)c2)c(=O)c2nc(-c3ccccc3)sc12`?
Tg IFNy HTS: -40

How did Cc1ccc(-c2nnc(-c3nc(NCc4ccccn4)c4ccccc4n3)o2)cc1 do in these assays?
Tg IFNy HTS: -94*

Results for Cc1ccc2c(c1)cc(CNCc1ccccc1)c1nnnn12 ?
Tg IFNy HTS: 178

Results for N#CCN1C(=O)CC2(CCN(c3ncccn3)CC2)c2ccccc21 ?
Tg IFNy HTS: 4

How did CSc1nnc(-c2ccccc2)n1C do in these assays?
Tg IFNy HTS: 31

How did Cc1oc(-c2ccccc2)nc1Cn1nnc(C(=O)Nc2ccccc2)c1C do in these assays?
Tg IFNy HTS: -64

What do the screens show for `CCN1C(=O)CCc2cc(NS(=O)(=O)c3ccc(C)c(F)c3)ccc21`?
Tg IFNy HTS: -72*

How did Fc1ccc(CNc2nc(-c3nnc(-c4ccccc4)o3)nc3ccccc23)cc1 do in these assays?
Tg IFNy HTS: 23

How did CCn1cc(S(=O)(=O)N[C@@H]2CC[C@@H](N)C2)cn1 do in these assays?
Tg IFNy HTS: 2

How did O=C(N1CCOCC1)N1CCC2(C1)c1ccccc1S(=O)(=O)N2Cc1ccccc1 (stereo not given) do in these assays?
Tg IFNy HTS: 3

How did CCCc1cc(CNC(=O)Cc2coc3cc(C)c(C)cc23)on1 do in these assays?
Tg IFNy HTS: 60

How did COc1ccccc1-c1nc(C)c(-c2ccc(SCc3cccc(C)c3)nn2)s1 do in these assays?
Tg IFNy HTS: 1

What do the screens show for `Cc1nc(-c2cc(C(=O)N3CCCCC3C)c3ccccn23)cn1C(C)C` (stereo not given)?
Tg IFNy HTS: 4

How did O=C(Nc1cccc(F)c1)c1c(O)c2cccnc2n(-c2cccc(F)c2)c1=O do in these assays?
Tg IFNy HTS: 42

What do the screens show for `CN1C(=O)c2cc(NC(=O)Cc3cccs3)ccc2OC[C@@H]2O[C@H](CC(=O)NCC3CCCCC3)CC[C@@H]21`?
Tg IFNy HTS: -78*

How did CCS(=O)(=O)N1CCC2(CC1)OC(=O)C(C)=C2C(=O)Nc1ccc(F)cc1F do in these assays?
Tg IFNy HTS: 8

What do the screens show for `O=C(c1ccc2c(c1)OCO2)N1CCc2c([nH]c3ccccc23)C1c1ccc(Cl)cc1` (stereo not given)?
Tg IFNy HTS: -83*

How did CC1Cc2cc(CN(C)C(=O)Cn3c(=O)oc4ccc(Cl)cc43)ccc2O1 (stereo not given) do in these assays?
Tg IFNy HTS: -92*

How did O=C1CC(c2cccc(Br)c2)c2cc3c(cc2N1)CCC3 (stereo not given) do in these assays?
Tg IFNy HTS: -83*

Results for CCOC(=O)c1nc(NCC2CCN(Cc3ccccc3F)CC2)c2ccccc2n1 ?
Tg IFNy HTS: -7

How did CC(=O)N1CCOC2(CCCN(S(=O)(=O)c3ccc(F)cc3)C2)C1 (stereo not given) do in these assays?
Tg IFNy HTS: -3

What do the screens show for `COCCN(Cc1ccc2c(c1)CCCN2C)S(=O)(=O)c1ccc2[nH]c(=O)ccc2c1`?
Tg IFNy HTS: 8

How did O=C(Nc1ccccc1F)c1c(O)c2cccnc2n(-c2ccc(F)cc2)c1=O do in these assays?
Tg IFNy HTS: 51

How did CCOc1ccc(S(=O)(=O)NCCc2csc(-c3ccc(F)cc3)n2)cc1 do in these assays?
Tg IFNy HTS: -42

What do the screens show for `Cc1ccccc1Cc1cnc(NC(=O)C2(C)Cc3ccccc3C(=O)O2)s1` (stereo not given)?
Tg IFNy HTS: -52

What do the screens show for `Cc1ccccc1NC(=O)CN1C(=O)CCc2cc(Br)ccc21`?
Tg IFNy HTS: 10

Results for CC(c1ccc(-c2ccc3c(c2)OCO3)cc1)N1CCOCC1 (stereo not given) ?
Tg IFNy HTS: 90

Results for O=C(Nc1ccc(OC(F)(F)F)cc1Br)c1cnccn1 ?
Tg IFNy HTS: -110*

What do the screens show for `O=c1[nH]c(CN2CCCC3(CCCCC3)C2)nc2c1C1(CCCCC1)Cc1ccccc1-2`?
Tg IFNy HTS: -81*

Results for Cc1cccc(NC(=O)CN2C(=O)CCc3cc(S(=O)(=O)N4CCCCC4C)ccc32)c1C (stereo not given) ?
Tg IFNy HTS: 30

How did COc1cccc2c(=O)c(C/C=C(/C)Cl)c(C)[nH]c12 do in these assays?
Tg IFNy HTS: -81*

What do the screens show for `CC(C)c1ccc(NC(=O)Cn2ncc3c(N4CCN(c5ccccn5)CC4)ncnc32)cc1`?
Tg IFNy HTS: -43

How did CNC(=O)[C@H]1C[C@@H]2CN(Cc3ccoc3)C[C@@H]2N1C do in these assays?
Tg IFNy HTS: -2

Results for COc1cc(NC(=O)Cn2ncc3c(N4CCC(C)CC4)ncnc32)cc(OC)c1OC ?
Tg IFNy HTS: 13

How did CC(C)CC(=O)Nc1n[nH]c2c1CN(C(=O)C1CCN(C)CC1)C2(C)C do in these assays?
Tg IFNy HTS: -76*

Results for Cn1cc(CCNC(=O)COc2ccccn2)c2cc(Cl)ccc21 ?
Tg IFNy HTS: 16

What do the screens show for `Cc1cc(CN2CCC3(CC2)C(=O)NCCN3CC2CC2)oc1C`?
Tg IFNy HTS: -12

How did CC(C)NC(=O)N1CCn2cc(CN(C)Cc3cccnc3)nc2C1 do in these assays?
Tg IFNy HTS: 2

How did c1ncc(-c2cc(NC3CCCC3)nc3[nH]ccc23)cn1 do in these assays?
Tg IFNy HTS: 2

Results for CNC(=O)[C@H]1C[C@@H]2CN(Cc3nccs3)C[C@@H]2N1C(C)C ?
Tg IFNy HTS: 26

What do the screens show for `Cc1[nH]c2c(F)cccc2c1CC(=O)NCc1noc(-c2ccco2)n1`?
Tg IFNy HTS: 5

Results for Cc1nc(-c2cc(C(=O)Cc3cccnc3)c3ccccn23)cn1C(C)C ?
Tg IFNy HTS: 98

How did Cc1cc2c(C)nc3ccc(C(=O)O)cc3c2o1 do in these assays?
Tg IFNy HTS: -33

Results for COc1ccc(S(=O)(=O)Nc2cncc(C(=O)Nc3ccc(Cl)cc3)c2)cc1OC ?
Tg IFNy HTS: -4

What do the screens show for `Cc1nn(Cc2nnc(SCc3c(F)cccc3Cl)n2C)c(C)c1Br`?
Tg IFNy HTS: -24

What do the screens show for `Cc1nn(C)cc1C(C)n1ccnc1-c1ccc(N(C)C)nc1` (stereo not given)?
Tg IFNy HTS: 9

How did COC(=O)Nc1nc2ccc(C(=O)c3ccccc3C(=O)OC(C)C)cc2[nH]1 do in these assays?
Tg IFNy HTS: -101*

Results for CCn1c(=O)c(-c2nc(-c3ccc(SC)cc3)no2)c(O)c2ccccc21 ?
Tg IFNy HTS: 72

Results for CCCN(CCC)S(=O)(=O)c1ccc(C(=O)Nc2ccc(F)cc2)cc1 ?
Tg IFNy HTS: -88*

What do the screens show for `Cc1ccc(CN2CCC3OCCCC3(COCc3ccncc3)C2)o1` (stereo not given)?
Tg IFNy HTS: -42

How did O=C(NCCc1csc(-c2ccc(Cl)cc2)n1)C(=O)Nc1ccccc1 do in these assays?
Tg IFNy HTS: 15

How did CC(C)C1CN(C(=O)c2ccnc(N)c2)CCC(=O)N1CC1CC1 (stereo not given) do in these assays?
Tg IFNy HTS: 8

What do the screens show for `Cc1ccccc1-c1noc(C(C)NC(=O)COc2ccc3nsnc3c2)n1` (stereo not given)?
Tg IFNy HTS: 41

Results for COc1ccc(CN2CCCC2)cc1Oc1ccc(CO)cc1 ?
Tg IFNy HTS: 3
